Assay results from PubChem BioAssay (NCATS).
Results filed as inconclusive are left out. A number with no mark means an inactive call. Activity calls are given as the source filed them. Calls follow the shape of the dose curve; as a rule, active = well fitted cell-killing curve with a large enough effect; inconclusive = small, poorly fitted or top-dose-only effect, or effect the other way; inactive = no such curve, though single readings can be large or run the other way.

Assay: Quantitative High-Throughput drug screen in 47 multiple myeloma cell lines against the NCATS MIPE library collection: OPM1_PLB cell viability assay (AID 1918989); also: nearly all actives have a fitted effect of over 40% in size
Details: CellTiter-Glo, 48 h; series mostly up to 45.8 µM; viability (% of control): at the top concentration
Text: PI: Beverly A. Mock Ph.D.
Laboratory of Cancer Biology and Genetics,
Center for Cancer Research, National Cancer Institute,
National Institute of Health, Bethesda, Maryland
Drug resistance and disease progression are common in multiple myeloma (MM) patients, underscoring the need for new therapeutic combinations. […] We hypothesized that effective combinations would reduce MYC expression and enhance p16 activity. […] These preclinical data identify potentially useful drug combinations for evaluation in drug-resistant MM and reveal potential mechanisms of combined drug sensitivity.
Described herein is the primary MIPE qHTS used to cherrypick compounds. Validated compounds were then further tested for potential synergistic activiy.
[1] Peat TJ, Gaikwad SM, Dubois W, Gyabaah-Kessie N, Zhang S, Gorjifard S, Phyo Z, Andres M, Hughitt VK, Simpson RM, Miller MA, Girvin AT, Taylor A, Williams D, D'Antonio N, Zhang Y, Rajagopalan A, Flietner E, Wilson K, Zhang X, Shinn P, Klumpp-Thomas C, McKnight C, Itkin Z, Chen L, Kazandijian D, Zhang J, Michalowski AM, Simmons JK, Keats J, Thomas CJ, Mock BA. Drug combinations identified by high-throughput screening promote cell cycle transition and upregulate Smad pathways in myeloma. Cancer Lett. 2023 Aug 1;568:216284. doi: 10.1016/j.canlet.2023.216284. Epub 2023 Jun 24. PMID: 37356470; PMCID: PMC10408729.
SEQUENCE No. (e.g., 1, 2, 3, etc.); […] (e.g., Cells, Incubation, Reagent, etc.); VALUE and DESCRIPTION.
1; Cells; 5 uL; white, solid bottom 1536-well Greiner assay plate.
2; Compounds; 23 nL; Kalypsis pin tool (Wako USA) equipped with a 1536-well pin head to transfer to the assay plates.
3; Incubation; 48 hours; 37C incubation.
4; Reagent;5uL; CellTiter Glo (Promega).
5; Detector; 425V; Luminescence; Viewlux PerkinElmer.
NOTES (numbers refer to Sequence numbers above)
1. The cell-based screening methods employed in this study were like those previously published. Briefly, the corresponding myeloma cell lines were screened in 1,536-well plates with 500 cells, 5-uL per well for inhibition of cell viability (assessed by measuring ATP levels with CellTiterGlo).
2. NCATS MIPE 4.0 library of approved and investigational drugs were added using the Kalypsis pin tool. Wells treated with DMSO only for 100% viability and media only for 0% viability were used as controls.
3. The assay plates were covered and incubated for 48 hours in a 37C, 5% CO2 incubator with controlled humidity.
4. After 48 hours, CellTilter-GloTM luminescent substrate mix (Promega) reagent was added to the assay plate and plates we incubated for 5 min at room temperature.
5. Signal was measured as median relative luminescence units on a ViewLux (PerkinElmer) multiplate reader.
[1] Heske CM, Davis MI, Baumgart JT, Wilson K, Gormally MV, Chen L, Zhang X, Ceribelli M, Duveau DY, Guha R, Ferrer M, Arnaldez FI, Ji J, Tran HL, Zhang Y, Mendoza A, Helman LJ, Thomas CJ. Matrix Screen Identifies Synergistic Combination of PARP Inhibitors and Nicotinamide Phosphoribosyltransferase (NAMPT) Inhibitors in Ewing Sarcoma. Clin Cancer Res. 2017 Dec 1;23(23):7301-7311. doi: 10.1158/1078-0432.CCR-17-1121. Epub 2017 Sep 12. PMID: 28899971; PMCID: PMC6636827.
Potency is read from the fitted curve at half-maximal effect.

Row | SMILES | Potency | viability (% of control)
1 | Cc1cnc(NC(=O)Nc2cc(Br)c(C)cc2OC[C@@H]2CNCCO2)cn1 | 0.526 µM (active) | 
2 | O=C1NC(O)CCN1[C@@H]1O[C@H](CO)[C@H](O)[C@H]1O (stereo not given in full) |  | 112%
3 | COc1ccc(Nc2nccc(NCCO)n2)cc1 |  | 91.2%
4 | COc1ccc(Nc2cc(-c3cnc(N)nc3)nc(N3CCOCC3)n2)cn1 | 3.72 µM (active) | 
5 | O=C(CCCCCCC(=O)Nc1cccnc1)NO | 4.18 µM (active) | 
6 | COc1cccc2c1C(=O)c1c(O)c3c(c(O)c1C2=O)C[C@@](O)(C(=O)CO)C[C@@H]3O[C@H]1C[C@H](N)[C@@H](O)[C@H](C)O1 | 0.743 µM (active) | 
7 | C[C@H](CCC(=O)O)[C@H]1CCC2C3C[C@H](O)[C@@H]4C[C@H](O)CC[C@]4(C)C3CC[C@@]21C (stereo not given in full) |  | 121%
8 | CC(=O)ON=C1C(c2c(O)[nH]c3cc(Br)ccc23)=Nc2ccccc21 | 3.72 µM (active) | 
9 | CCC(C(=O)O)C1CCC(C)C(C(C)C(O)C(C)C(=O)C(CC)C2OC3(C=CC(O)[C@@]4(CC[C@](C)(C5CC[C@@](O)(CC)C(C)O5)O4)O3)C(C)CC2C)O1 (stereo not given in full) | 1.32 µM (active) | 
10 | COc1cc(CCc2cc(NC(=O)c3ccc(N4C[C@@H](C)N[C@@H](C)C4)cc3)n[nH]2)cc(OC)c1 | 14.8 µM (active) | 
11 | O=C(Nc1nnc(-c2ccco2)o1)c1cc(-c2ccccc2)nc2ccccc12 | 20.9 µM (active) | 
12 | C=CCNc1c(O)cc2c(O)c1C[C@@H](C)C[C@H](OC)[C@@H](O)[C@@H](C)C=C(C)[C@H](OC(N)=O)[C@@H](OC)C=CC=C(C)C(=O)N2 | 0.526 µM (active) | 
13 | COc1cc2c(Nc3ccc(Cl)c(Cl)c3F)ncnc2cc1OCC1C[C@@H]2CN(C)C[C@H]2C1 | 3.32 µM (active) | 
14 | Cc1cnc(Nc2ccc(N3CCN(C)CC3)cc2)nc1Nc1cccc(S(=O)(=O)NC(C)(C)C)c1 | 0.935 µM (active) | 
15 | C#C[C@]1(O)CC[C@@H]2[C@@H]3CCc4cc(O)ccc4[C@H]3CC[C@@]21C | 23.5 µM (active) | 
16 | C[C@H](NC(=O)C(C#N)=Cc1cccc(Br)n1)c1ccccc1 | 2.09 µM (active) | 
17 | CC(O)(C#Cc1ccc2c(c1)N(c1nc(N)ncc1Cl)CC2)c1nccs1 (stereo not given) | 14.8 µM (active) | 
18 | C=CC(=O)Nc1cc(NC(=O)c2ccc(C)c(NC(=O)c3ccno3)c2)cc(C(F)(F)F)c1 | 23.5 µM (active) | 
19 | NC(=O)c1cccc(-c2cccc(OC(=O)NC3CCCCC3)c2)c1 |  | 143%
20 | Nc1ccn(C2CO[C@H](CO)O2)c(=O)n1 (stereo not given in full) |  | 134%

Row | SMILES | Potency | viability (% of control)
21 | Nc1ncn([C@@H]2O[C@H](CO)[C@@H](O)[C@@H]2O)c(=O)n1 | 11.8 µM (active) | 
22 | CC1=C(C(=O)Nc2cc3cn[nH]c3cc2F)C(c2ccc(Cl)cc2F)N=C(c2ccnc(Cl)c2)N1 (stereo not given) | 18.7 µM (active) | 
23 | N#Cc1cc(NC(=O)Nc2nnc(-c3ccncc3)s2)ccc1-c1cn[nH]c1 |  | 134%
24 | C=CC(=O)N1CCc2ccc(-n3c(=O)ccc4cnc5ccc(-c6cnn(C)c6)cc5c43)cc21 | 0.833 µM (active) | 
25 | COC(=O)C=CC(=O)OC | 20.9 µM (active) | 
26 | OCc1ccccc1O[C@@H]1O[C@H](CO)[C@H](O)[C@H](O)[C@H]1O |  | 160%
27 | Cc1noc(-c2ccc(CSCCC(=O)O)cc2)c1NC(=O)OC(C)c1ccccc1Cl (stereo not given) |  | 132%
28 | O=C1NC(=O)[C@@H](c2cn3c4c(cccc24)CCC3)[C@H]1c1c[nH]c2ccccc12 | 2.09 µM (active) | 
29 | Cn1cc(C2=C(c3c4n(c5ccccc35)CCC(CN)C4)C(=O)NC2=O)c2ccccc21 (stereo not given) | 7.43 µM (active) | 
30 | COc1ccc(S(=O)(=O)Nc2cccnc2Nc2ccc(O)cc2)cc1 | 0.235 µM (active) | 
31 | Cn1cc(C[C@@H](N)C(=O)O)c2ccccc21 |  | 135% [at 23.2 µM]
32 | COC(=O)C1C2CC3c4[nH]c5cc(OC)ccc5c4CCN3CC2CC(OC(=O)c2cc(OC)c(OC)c(OC)c2)C1OC (stereo not given) | 23.5 µM (active) | 
33 | CC(C)n1cnc2c(NCCc3ccc(O)cc3)nc(-c3csc4ccccc34)nc21 | 23.5 µM (active) | 
34 | c1cncc(CN2CCC(n3ncc4c(N5CCOCC5)nc(-c5ccc6[nH]ccc6c5)nc43)CC2)c1 | 2.64 µM (active) | 
35 | COc1cccc2c1C(=O)c1c(O)c3c(c(O)c1C2=O)C[C@@](O)(C(=O)CO)C[C@@H]3O[C@H]1C[C@H](N)[C@H](OC2CCCCO2)[C@H](C)O1 (stereo not given in full) | 16.6 µM (active) | 
36 | CCOC(=O)N1CCN([N+]([O-])=NOc2ccc([N+](=O)[O-])cc2C#N)CC1 | 0.418 µM (active) | 
37 | C#CCC(Cc1cnc2nc(N)nc(N)c2n1)c1ccc(C(=O)N[C@@H](CCC(=O)O)C(=O)O)cc1 (stereo not given in full) | 0.166 µM (active) | 
38 | CC(C)NC[C@@H](C(=O)N1CCN(c2ncnc3c2[C@H](C)C[C@H]3O)CC1)c1ccc(Cl)cc1 | 0.372 µM (active) | 
39 | CS(=O)(=O)N1CCc2c(-c3cnc(N)nc3)nc(N3CCOCC3)nc21 | 0.332 µM (active) | 
40 | CC1(C)CC(O)CC(C)(C)N1[O] |  | 136%
